Screening results as filed in PubChem BioAssay.
Sampled rows, rich in hits. Any-hit rate of the full collection: about 10%.
HP1b binding inh: HP1-beta chromodomain-methylated histone interaction inhibition. AlphaScreen HP1-beta / biotin-H3K9me3 peptide binding. 390,000 tested, 0.56% active. P83916. Potency, µM (highest dose often 114 µM), usual class: inhibitors. AID 540317; also: nearly all actives have a fitted effect of over 70% in size
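AlphaScreen: HP1-beta (50 nM) preformed 30 min with biotin-H3(1-18)K9me3 peptide (50 nM) in PBS pH 7.4, 0.01% Tween-20. Compound added for 30 min at RT, then streptavidin donor/nickel chelate acceptor beads (10 ug/mL) for 30 min.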
G9a block: G9a (human) methyltransferase inhibition. Potency, µM (titrated, usually from 102 µM), actives largely listed as inhibitors. G9a H3K9 monomethylation, AlphaScreen, 2 h. AID 504332. Q96KQ7. 350,000 tested, 8.8% active; also: nearly all actives have a fitted effect of over 75% in size
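AlphaScreen detection with an anti-monomethyl H3K9 antibody quantified product after a 2 h room-temperature reaction containing 500 nM biotinylated H3K9 peptide, 20 µM SAM and 20 nM enzyme, which had been preincubated 15 min with compound.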
JMJD2A Tudor: blocks the human JMJD2A Tudor domain | Potency, µM (series often up to 114 µM), hits mostly inhibitors | O75164 | 390,000 tested, 4.4% active | AlphaScreen JMJD2A-Tudor / H3K4me3 peptide binding; also: nearly all actives have a fitted effect of over 50% in size
GLS inhibitor: inhibitors of human glutaminase (GLS) | O94925 | GLS enzymatic activity, qHTS titration | Potency, µM (series often up to 45.5 µM), hits mostly inhibitors | 410,000 tested, 0.21% active | AID 624170
Target sequence (O94925 whole entry, looked up): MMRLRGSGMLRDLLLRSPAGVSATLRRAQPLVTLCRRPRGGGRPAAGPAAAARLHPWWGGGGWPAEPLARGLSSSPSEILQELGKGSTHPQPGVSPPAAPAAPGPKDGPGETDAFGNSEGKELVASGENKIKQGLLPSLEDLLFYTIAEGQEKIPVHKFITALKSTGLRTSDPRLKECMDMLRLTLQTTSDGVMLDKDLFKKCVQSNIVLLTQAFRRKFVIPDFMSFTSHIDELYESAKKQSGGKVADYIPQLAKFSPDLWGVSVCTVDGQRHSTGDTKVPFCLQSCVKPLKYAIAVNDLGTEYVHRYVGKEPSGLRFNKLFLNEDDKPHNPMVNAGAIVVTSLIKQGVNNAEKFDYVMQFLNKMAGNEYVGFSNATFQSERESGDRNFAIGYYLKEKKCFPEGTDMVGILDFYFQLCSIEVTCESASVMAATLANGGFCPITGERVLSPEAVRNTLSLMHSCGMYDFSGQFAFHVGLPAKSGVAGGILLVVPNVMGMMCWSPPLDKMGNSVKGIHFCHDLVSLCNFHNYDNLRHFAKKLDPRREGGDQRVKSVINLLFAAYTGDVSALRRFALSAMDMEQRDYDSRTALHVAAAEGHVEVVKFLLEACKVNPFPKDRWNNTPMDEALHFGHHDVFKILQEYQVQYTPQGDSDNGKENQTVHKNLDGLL
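hKGA in 45 mM KH2PO4 (pH 8.2), 0.02% Tween-20 with compound, then 1mM L-Glutamine (stock as added) plus glutamate oxidase/HRP/Amplex red coupling mix. Fluorescence read initially and after 30 min at RT; signal change reflects glutamate formation.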
BAZ2B inh: BAZ2B (human) inhibition. AlphaScreen BAZ2B-H3K14Ac peptide displacement. Potency, µM (doses to about 114 µM), usual class: inhibitors. 360,000 tested, 4.4% active. Q9UIF8; also: nearly all actives have a fitted effect of over 60% in size
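BAZ2B 50 nM plus b-H3(5-23)K14Ac 50 nM, PBS pH 7.4/0.01% Tween-20, 30 min RT; compound added (max 110 uM), 30 min RT; streptavidin donor/Ni-chelate acceptor beads 10 ug/mL final, 20 min dark; AlphaScreen read.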
A number is an active result; n = inactive; u = inconclusive; x = not tested or not shown; ! = not active in a repeat; [ ] = dose if it differs, or a comment. Calls follow the shape of the dose curve; as a rule, active = well fitted curve in the direction sought with a large enough effect; inconclusive = small, poorly fitted or top-dose-only effect, or another doubt; inactive = no such curve, though single readings can be large; an effect the other way counts as inactive or inconclusive.

SMILES	HP1b binding inh	G9a block	JMJD2A Tudor	GLS inhibitor	BAZ2B inh
CC(NC(=O)c1cccs1)c1n[nH]c(=S)n1C (stereo not given)	n	u	8.9µM	n	n
COc1ccc([N+](=O)[O-])c(OC)c1C(=O)Nc1ccc(F)cc1F	n	n	n	n	n
CC(C)OCCCNC(=O)c1ccc(CN2CCc3ccccc3C2)cc1	n	x	n	n	n
O=C(O)CCNC(=O)/C(=C\c1ccco1)NC(=O)c1ccco1	n	22µM	n	n	n
CCOC(=O)CSc1nnc(CNC(=O)c2cccs2)n1-c1cccc(C)c1	n	n[12.7 µM]	n	n	n
CC(=O)c1ccc(NC(=O)c2cc(S(=O)(=O)N3CCCCCC3)cn2C)cc1	n	n	n	n	n
O=C(COC(=O)c1ccc(F)cc1Cl)NCc1ccco1	u	u	50.1µM	n	50.1µM
COc1ccc(-n2nc(C(=O)Nc3nc4ccc(OC)cc4s3)c3ccccc3c2=O)c(OC)c1	x	n	x	x	n
Cc1ccc(CN2CCN(CC(=O)NCc3ccccc3)CC2)cc1	n	n	n	n	n
O=C(COC(=O)c1ccco1)c1ccc2ccccc2c1	n	n	n	n	n
COc1cccc(/C=N/NC(=O)CCc2n[nH]c(=O)[nH]c2=O)c1O	n	n	n	n	n
CCCCn1c(N)c(N(CCOC)C(=O)c2ccc(-n3c(C)ccc3C)cc2)c(=O)[nH]c1=O	n	44.7µM	n	n	n
O=C(NC(CO)Cc1ccc([N+](=O)[O-])cc1)C(Cl)Cl (stereo not given)	n	n	n	n	n
O=C(CSc1nc(-c2ccc(F)cc2)nc2c1Cc1ccccc1O2)Nc1cccc(C(=O)O)c1	u	7.94µM	10µM	n	7.94µM
COc1cc(/C=C2\C(=O)ON=C2c2ccccc2)cc(Br)c1O	28µM	35µM	25µM	n	40µM
CCOC(=O)CNC(=O)C12CC3CC(CC(C3)C1)C2	n	n[12.7 µM]	n	n	n
COc1ccc(S(=O)(=O)N2CCCCCC2)cc1NC(=O)CC1OC(=O)c2ccccc21 (stereo not given)	n	n	n	n	n
CC(C)CNC(=S)N1CCC(C(=O)c2ccc(F)cc2)CC1	n	x	n	n	n
C=CCn1c(SCC(=O)NCCC2=CCCCC2)nc2ccc(Cl)cc2c1=O	u	n	28µM	n	n
CSc1ncnc2ncn(C)c12	n	x	n	n	x
COc1ccccc1N1CCN(C(=S)NC(=O)/C=C/c2ccccc2)CC1	n	n	n	n	n
COc1ccc(C(=O)N/N=C/c2cccc3cccnc23)cc1	n	n[12.7 µM]	56.2µM	n	20µM
C(=N\N1CCN(C(c2ccccc2)c2ccccc2)CC1)/c1ccc2c(c1)OCO2	u	u	22.4µM	n	u
O=C(Nc1ncn[nH]1)c1cccc(F)c1	x	n[2.33 µM]	u	n	50µM
O=C(CSc1nn(-c2ccc(Cl)cc2)c(=S)s1)N1CCN(C(=O)c2ccco2)CC1	n	79µM	n	n	n
SMILES	HP1b binding inh	G9a block	JMJD2A Tudor	GLS inhibitor	BAZ2B inh
COc1cc2c(cc1OC)/C(=C/C(=O)c1cccc([N+](=O)[O-])c1)NCC2	u	n	u	n	n
CC(c1n[nH]c(=S)n1-c1ccccc1)N1CCCCC1 (stereo not given)	n	18µM	7.1µM	u	n
NS(=O)(=O)c1ccc(NC(=O)CNC(=O)c2ccc3c(c2)OCO3)cc1	n	x	n	n	x
CCN(CC)c1ccc(/C=N\NC(N)=O)cc1	n	u	n	n	n
CCN(CC)S(=O)(=O)c1ccc(N2CCOCC2)c(NC(=O)c2ccccc2)c1	n	n	n	n	n
CCN(C(=O)COC(=O)CNC(=O)c1ccc(F)cc1)C1CCS(=O)(=O)C1 (stereo not given)	n	u	n	n	n
O=[N+]([O-])c1cc(S(=O)(=O)Nc2ccccc2)ccc1N1CCN(c2ccccc2)CC1	u	32µM	10µM	n	40µM
O=C(CCN1C(=O)/C(=C\C=C\c2ccccc2)SC1=S)Nc1ccccc1C(=O)O	u	n	44.7µM	n	n
CN(C)c1ccc(C2OC(=O)C3(CCCC3)C(=O)C2(C)C)cc1 (stereo not given)	n	n	n	n	n
CC(=O)c1c(C)c(C)c2n1CCn1c(C)ccc1-2	n	6.3µM	u	n	u
O=C(Cc1ccccc1)NCC(=O)Nc1ccc(OC(F)(F)F)cc1	n	n	n	n	n
CCCCC1CCC(C(=O)N2CC(=O)Nc3ccc(Br)cc3C2c2ccc(F)cc2)CC1 (stereo not given)	n	u	n	n	n
CCOC(=O)C1=C(C)OC(N)=C(C#N)C1c1ccc(O)c(OC)c1 (stereo not given)	n	n	n	n	n
Cc1ccc(-n2c(=S)[nH]c3sc4c(c3c2=O)CCc2ccccc2-4)cc1	n	n	n	n	n
CCC(=O)c1ccc(OCCN2CCOCC2)cc1	n	n[12.7 µM]	n	n	n
COc1ccc(N=Cc2oc3ccc4ccccc4c3c2O)cc1	n	n	n	n	n
CCOC(=O)c1c(C)nc(SCC(N)=O)c(C#N)c1-c1ccccc1	n	n	n	n	n
COC(=O)[C@@]12CCCCN1[C@H](c1ccc(-c3ccc(F)cc3)c(OC)c1)[C@H]1C(=O)N(C)C(=O)[C@H]12	n	x	n	n	x
CCO/N=C(/C)c1c(O)c(C)c(-c2ccccc2)n(-c2ccccc2)c1=O	n	n	n	n	n
CC(CCCCCCCCC(=O)O)N(CCO)C(=O)OC(C)(C)C (stereo not given)	n	n[0.501 µM]	n	n	n
Cc1nnc(SCc2cc(=O)oc3ccc4ccccc4c23)n1Cc1ccccc1	n	35µM	n	n	n
COc1ccc2c(c1)c1c(c(=O)n(-c3ccccc3)c(=O)n1CC(=O)NCc1ccc(C)cc1)n2C	n	n	n	n	n
COc1cc(CN2CCCC(C(=O)Nc3cccc(-n4cccn4)c3)C2)ccc1F (stereo not given)	n	n	n	n	n
CCCCSc1nnc2c(n1)OC(C(=O)c1ccccc1)Nc1ccccc1-2 (stereo not given)	x	7.08µM	x	x	u
CC1=C(/C=C/C(C)=C/C=C/C(C)=C\C(=O)O)C(C)(C)CCC1	n	n[12.7 µM]	n	n	x
SMILES	HP1b binding inh	G9a block	JMJD2A Tudor	GLS inhibitor	BAZ2B inh
COc1ccc(NC(=O)COC(=O)CCc2nc3ccccc3c(=O)[nH]2)cc1Cl	n	x	n	n	x
CC1CN(CCOc2ccc([N+](=O)[O-])cc2)CC(C)O1 (stereo not given)	u	2.5µM	6.3µM	n	u
c1ccc(Nc2nc(-c3ccccc3)nc3ccccc23)cc1	n	n[0.501 µM]	n	n	n
FC(F)(F)c1cccc(-c2nnc3ccc(C(F)(F)F)cn23)c1	n	35.5µM	n	n	n
O=C(c1cccs1)N1CCN(c2nnc(-c3ccccc3)c3ccccc23)CC1	n	n	n	n	n
Cc1ccc(C)c(OCCCC(=O)Nc2ccccc2C(N)=O)c1	n	50µM	n	n	n
COc1ccc(OC)c(NC(=O)NC2(C(F)(F)F)Oc3ccccc3O2)c1	n	7.9µM	n	n	n
Cc1cc(NC(=O)CN2C(=O)/C(=C/c3ccc(C(C)C)cc3)SC2=S)no1	x	x	x	n	x
